The panel holds about 83,000 compounds, 20% with a hit somewhere; the sample as a whole holds those more often.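 Method: cells in 96-well plates; compound added at one concentration; 48 h incubation; percent growth measured; values under 10 scored active.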 Values without a mark were called inactive. The source made the active and inactive calls.
Tests used:
Test in all cases: NCI-60 one-dose screen, 48 h (100 = growth as untreated, 0 = no growth, -100 = all killed)
Details in all cases: 10 µM unless noted
SR leukemia = tested on: SR leukemia
RPMI-8226 leukemia = tested on: RPMI-8226 leukemia
OVCAR-8 ovarian = tested on: OVCAR-8 ovarian
OVCAR-5 ovarian = tested on: OVCAR-5 ovarian
OVCAR-4 ovarian = tested on: OVCAR-4 ovarian
SK-OV-3 ovarian = tested on: SK-OV-3 ovarian
IGROV1 ovarian = tested on: IGROV1 ovarian
OVCAR-3 ovarian = tested on: OVCAR-3 ovarian
HS 578T breast = tested on: HS 578T breast
NCI/ADR-RES ovarian = tested on: NCI/ADR-RES ovarian
T-47D breast = tested on: T-47D breast
BT-549 breast = tested on: BT-549 breast
MDA-MB-435 melanoma = tested on: MDA-MB-435 melanoma
SW-620 colon = tested on: SW-620 colon
MCF7 breast = tested on: MCF7 breast
HCT-116 colon = tested on: HCT-116 colon
HCC-2998 colon = tested on: HCC-2998 colon
KM12 colon = tested on: KM12 colon

COc1ccc(Cc2nnc(Nc3nc4ccccc4s3)s2)cc1
growth (SR leukemia): 60.6%
growth (RPMI-8226 leukemia): 107%
growth (OVCAR-8 ovarian): 103%
growth (OVCAR-5 ovarian): 89.1%
growth (OVCAR-4 ovarian): 105%
growth (SK-OV-3 ovarian): 115%
growth (IGROV1 ovarian): 94%
growth (OVCAR-3 ovarian): 103%
growth (HS 578T breast): 94.6%
growth (NCI/ADR-RES ovarian): 95.7%
growth (T-47D breast): 113%
growth (BT-549 breast): 99.6%
growth (MDA-MB-435 melanoma): 96.8%
growth (SW-620 colon): 97.8%
growth (MCF7 breast): 105%
growth (HCT-116 colon): 104%
growth (HCC-2998 colon): 103%
growth (KM12 colon): 102%

CC(C)C[C@@H](C(=O)N[C@H](C(=O)OC1CCCC1)c1ccccc1)[C@H](O)C(=O)NO
growth (SR leukemia): 51.1%
growth (RPMI-8226 leukemia): 29%
growth (OVCAR-8 ovarian): 52.7%
growth (OVCAR-5 ovarian): 59.8%
growth (OVCAR-4 ovarian): 53%
growth (SK-OV-3 ovarian): 67.5%
growth (IGROV1 ovarian): 73.4%
growth (OVCAR-3 ovarian): 43.4%
growth (HS 578T breast): 74.6%
growth (NCI/ADR-RES ovarian): 101%
growth (T-47D breast): 36.7%
growth (BT-549 breast): 69.7%
growth (MDA-MB-435 melanoma): 49.4%
growth (SW-620 colon): 49.8%
growth (MCF7 breast): 43.3%
growth (HCT-116 colon): 56.7%
growth (HCC-2998 colon): 94.4%
growth (KM12 colon): 65.7%

CC1(C)OC(=O)C(=Cc2cccc(Br)c2)C(=O)O1
growth (SR leukemia): 99.7%
growth (RPMI-8226 leukemia): 97.4%
growth (OVCAR-8 ovarian): 98.4%
growth (OVCAR-5 ovarian): 117%
growth (OVCAR-4 ovarian): 114%
growth (SK-OV-3 ovarian): 109%
growth (IGROV1 ovarian): 102%
growth (OVCAR-3 ovarian): 107%
growth (HS 578T breast): 90.8%
growth (NCI/ADR-RES ovarian): 107%
growth (T-47D breast): 92.7%
growth (BT-549 breast): 108%
growth (MDA-MB-435 melanoma): 108%
growth (SW-620 colon): 102%
growth (MCF7 breast): 102%
growth (HCT-116 colon): 102%
growth (HCC-2998 colon): 113%
growth (KM12 colon): 111%

C=C(C)[C@@H]1CC[C@]2(CO)CC[C@]3(C)[C@H](CC[C@@H]4[C@@]5(C)CCC(NCCc6ccc(O)cc6)C(C)(C)[C@@H]5CC[C@]43C)[C@@H]12 (some centres not stated)
growth (SR leukemia): -46.8% (active)
growth (RPMI-8226 leukemia): -53.5% (active)
growth (OVCAR-8 ovarian): -79.4% (active)
growth (OVCAR-5 ovarian): -72.4% (active)
growth (OVCAR-4 ovarian): -89.3% (active)
growth (SK-OV-3 ovarian): 75.8%
growth (IGROV1 ovarian): -85.5% (active)
growth (OVCAR-3 ovarian): -95% (active)
growth (HS 578T breast): -54.5% (active)
growth (NCI/ADR-RES ovarian): -71% (active)
growth (T-47D breast): -66.3% (active)
growth (BT-549 breast): 33.9%
growth (MDA-MB-435 melanoma): -92.4% (active)
growth (SW-620 colon): -80% (active)
growth (MCF7 breast): -77.9% (active)
growth (HCT-116 colon): -89.9% (active)
growth (HCC-2998 colon): -90.1% (active)
growth (KM12 colon): -84% (active)

COc1cc(C(=O)c2c(-c3ccccc3)oc3c(OC)cccc23)cc(OC)c1O
growth (SR leukemia): 11.1%
growth (RPMI-8226 leukemia): 23.9%
growth (OVCAR-8 ovarian): 20.4%
growth (OVCAR-5 ovarian): 45.7%
growth (OVCAR-4 ovarian): 42.1%
growth (SK-OV-3 ovarian): 45.1%
growth (IGROV1 ovarian): 18.8%
growth (OVCAR-3 ovarian): 0.78% (active)
growth (HS 578T breast): 4.85% (active)
growth (NCI/ADR-RES ovarian): 10.5%
growth (T-47D breast): 44%
growth (BT-549 breast): 11.7%
growth (MDA-MB-435 melanoma): -30.4% (active)
growth (SW-620 colon): 22.7%
growth (MCF7 breast): 14.1%
growth (HCT-116 colon): 10.2%
growth (HCC-2998 colon): -3.66% (active)
growth (KM12 colon): 16.6%

Cn1c(/C=C/[N+](=O)[O-])cc2ccccc21
growth (SR leukemia): -7.91% (active)
growth (RPMI-8226 leukemia): -17.3% (active)
growth (OVCAR-8 ovarian): 10.8%
growth (OVCAR-5 ovarian): 7.36% (active)
growth (OVCAR-4 ovarian): 94.2%
growth (SK-OV-3 ovarian): 82.4%
growth (IGROV1 ovarian): 0.609% (active)
growth (OVCAR-3 ovarian): 88.3%
growth (HS 578T breast): 70.2%
growth (NCI/ADR-RES ovarian): 59.5%
growth (T-47D breast): 37.4%
growth (BT-549 breast): -43.2% (active)
growth (MDA-MB-435 melanoma): -21.6% (active)
growth (SW-620 colon): -70.8% (active)
growth (MCF7 breast): -50.5% (active)
growth (HCT-116 colon): -74% (active)
growth (HCC-2998 colon): -95.1% (active)
growth (KM12 colon): -63.8% (active)

Cn1cccc1/C=C1\C(=O)Nc2ccccc21
growth (SR leukemia): 72.8%
growth (RPMI-8226 leukemia): 103%
growth (OVCAR-8 ovarian): 107%
growth (OVCAR-5 ovarian): 87.2%
growth (OVCAR-4 ovarian): 48%
growth (SK-OV-3 ovarian): 94.4%
growth (IGROV1 ovarian): 76.3%
growth (OVCAR-3 ovarian): 74.7%
growth (HS 578T breast): 101%
growth (NCI/ADR-RES ovarian): 93.2%
growth (T-47D breast): 18.2%
growth (BT-549 breast): 89.6%
growth (MDA-MB-435 melanoma): 103%
growth (SW-620 colon): 99.5%
growth (MCF7 breast): 12.3%
growth (HCT-116 colon): 102%
growth (HCC-2998 colon): 48.8%
growth (KM12 colon): 21.8%

C=CCN=C(N)SCCCCCCSC(N)=NCC=C
growth (SR leukemia): 93.7%
growth (RPMI-8226 leukemia): 94%
growth (OVCAR-8 ovarian): 94.6%
growth (OVCAR-5 ovarian): 97.5%
growth (OVCAR-4 ovarian): 109%
growth (SK-OV-3 ovarian): 70.4%
growth (IGROV1 ovarian): 103%
growth (OVCAR-3 ovarian): 95.9%
growth (HS 578T breast): 92.2%
growth (NCI/ADR-RES ovarian): 104%
growth (T-47D breast): 55.9%
growth (BT-549 breast): 84.9%
growth (MDA-MB-435 melanoma): 99.3%
growth (SW-620 colon): 94.7%
growth (MCF7 breast): 90.9%
growth (HCT-116 colon): 75.5%
growth (HCC-2998 colon): 93.1%
growth (KM12 colon): 97.5%

C[C@@H]1O[C@@H](O[C@@H]2C[C@H](c3ccc4c(c3O)C(=O)C3=C(C4=O)[C@@]4(O)C(=O)C[C@](C)(O)C[C@@]4(O)C=C3)O[C@H](C)[C@H]2O)C[C@H](O)[C@@H]1O
growth (SR leukemia): 76.7%
growth (RPMI-8226 leukemia): 92%
growth (OVCAR-8 ovarian): 96.7%
growth (OVCAR-5 ovarian): 102%
growth (OVCAR-4 ovarian): 92%
growth (SK-OV-3 ovarian): 106%
growth (IGROV1 ovarian): 91.2%
growth (OVCAR-3 ovarian): 105%
growth (HS 578T breast): 94.4%
growth (NCI/ADR-RES ovarian): 91.8%
growth (T-47D breast): 93.8%
growth (BT-549 breast): 100%
growth (MDA-MB-435 melanoma): 103%
growth (SW-620 colon): 95%
growth (MCF7 breast): 91.8%
growth (HCT-116 colon): 98.9%
growth (HCC-2998 colon): 102%
growth (KM12 colon): 99.7%
